Sampled rows, rich in hits. Any-hit rate of the full collection: about 1.8%.
GC-B act: GC-B (human) receptor activation; P20594; HEK293-GC-B cells, CNP EC30, cGMP TR-FRET; 0% at EC30 CNP, 100% saturating CNP; activation, % at 10 µM; actives 0.11% (n = 370,000);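 active = activation at 10 µM reaching about 35% in either raw or pattern-adjusted values, limit read from the data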
NPR1 activator: GC-A (human) enzyme activation | P16066 | HEK293 GC-A cells, cGMP TR-FRET, EC30 ANP; 0% at EC30 ANP, 100% saturating ANP | activation, % at 10 µM | actives 0.14% (n = 370,000); in the data active = activation above about 40%
Target sequence (P16066 whole entry, looked up): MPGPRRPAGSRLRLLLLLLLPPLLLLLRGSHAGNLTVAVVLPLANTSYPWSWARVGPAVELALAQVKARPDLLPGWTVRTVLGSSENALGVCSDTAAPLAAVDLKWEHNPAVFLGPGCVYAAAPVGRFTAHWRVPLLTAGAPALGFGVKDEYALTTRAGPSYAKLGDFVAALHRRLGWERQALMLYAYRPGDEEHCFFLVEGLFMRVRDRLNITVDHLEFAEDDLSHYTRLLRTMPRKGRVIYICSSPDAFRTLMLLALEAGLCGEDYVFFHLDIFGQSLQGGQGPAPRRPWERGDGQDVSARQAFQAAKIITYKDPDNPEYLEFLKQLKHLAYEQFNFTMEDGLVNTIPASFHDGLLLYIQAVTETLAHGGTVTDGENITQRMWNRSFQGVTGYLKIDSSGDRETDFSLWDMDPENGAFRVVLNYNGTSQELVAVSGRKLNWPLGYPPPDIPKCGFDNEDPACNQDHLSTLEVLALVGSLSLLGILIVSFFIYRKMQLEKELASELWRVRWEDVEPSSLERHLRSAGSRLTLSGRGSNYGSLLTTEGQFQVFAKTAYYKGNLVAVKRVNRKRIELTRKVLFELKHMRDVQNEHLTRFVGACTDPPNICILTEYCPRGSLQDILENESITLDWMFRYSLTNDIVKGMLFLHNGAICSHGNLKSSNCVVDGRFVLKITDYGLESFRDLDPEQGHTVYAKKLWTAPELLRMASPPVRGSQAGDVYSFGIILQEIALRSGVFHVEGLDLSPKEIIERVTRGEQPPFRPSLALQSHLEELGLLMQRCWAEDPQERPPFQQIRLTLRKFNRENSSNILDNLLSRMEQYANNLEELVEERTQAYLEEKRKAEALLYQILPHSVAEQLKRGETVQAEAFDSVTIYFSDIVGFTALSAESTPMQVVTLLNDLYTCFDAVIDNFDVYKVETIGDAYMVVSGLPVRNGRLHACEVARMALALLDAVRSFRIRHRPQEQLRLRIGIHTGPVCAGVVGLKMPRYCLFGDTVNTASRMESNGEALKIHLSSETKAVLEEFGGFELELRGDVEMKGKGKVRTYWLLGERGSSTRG
Myeloid diff MLP: compounds promoting myeloid differentiation | actives 1% (n = 360,000) | AID 624256 | ER-HoxA9 myeloid progenitors, lysozyme-GFP differentiation, flow cytometry | calls only at 10 µM;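 active = normalized GFP-positive differentiation at or above the plate's own cutoff, the solvent-only control mean plus 3 SD; inconclusive = no clear call, values can overlap the other calls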;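 also: cells exposed to compound for four days before flow analysis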
Granule exo inh: lytic granule exocytosis inhibition. TALL-104 LAMP-1 surface exposure, flow cytometry; cells stimulated with thapsigargin and PMA. inhibition, % at 10 µM. actives 0.66% (n = 360,000);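 active = inhibition above about 55%, limit read from the data; inconclusive = no clear call, values can overlap the other calls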
Exocytosis CP01: blocks lytic granule exocytosis | shares compounds with Granule exo inh | TALL-104 cells, LAMP-1 externalization, flow cytometry; stimulated with PMA plus thapsigargin | inhibition, % at 10 µM | actives 11% (n = 1,500) | AID 651954; in the data active = inhibition above about 60%;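 also: 0% = stimulated vehicle wells and 100% = unstimulated wells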
Starred values were filed as active, the others as inactive; i = inactive; ? = inconclusive; / = no result shown.

SMILES | GC-B act | NPR1 activator | Myeloid diff MLP | Granule exo inh | Exocytosis CP01
Cc1ccc(-n2cc(CNCCCn3ccnc3C)c(-c3ccc(F)cc3)n2)cc1 | -10.5 | 6.2 | ? | 56.7* | 1.6
COCCc1ccc(OC2(C)CCN(Cc3cccc(OCOC)c3)C2)cc1 (stereo not given) | 0.1 | 5.7 | i | 5.5 | /
CN1CCN(C2=C(Cl)C(=O)c3ccccc3C2=O)CC1 | -5.4 | 2.9 | ? | -2.6 | /
Cc1onc(-c2ccccc2)c1C(=O)OCCOc1ccccc1F | -5.8 | -1.2 | i | 80.4* | -9.7
Oc1ccc(-c2c(-c3ccsc3)sc3ccccc23)cc1 | 2.9 | -0.2 | i | 86.7* | -3.4
CCOC(=O)c1ccc(NC(=O)c2sc3nc(N4CCOCC4)c4c(c3c2N)CCCC4)cc1 | 13.0 | 21.2 | i | 92.7* | -12.7
C=C(C)COc1ccc(-c2n[nH]c(C)c2-c2ccc(OC)cc2)c(O)c1 | 7.1 | 2.2 | i | 64.9* | 98.0*
CCN(CC)c1nc(C)nc2c1cnn2CCc1ccccc1 | -6.7 | 3.4 | i | 71.1* | -3.4
O=C(COC(=O)CC1CC2CCC1C2)NCc1ccc(Cl)cc1 (stereo not given) | -0.6 | 2.4 | i | 63.2* | -4.9
O=C(Cn1sc2ccccc2c1=O)Nc1ccc(F)cc1 | 8.2 | 14.4 | i | 64.5* | 103.6*
CCOc1ccc(S(=O)(=O)n2cc(F)c(=O)[nH]c2=O)cc1[N+](=O)[O-] | 2.4 | -0.1 | ? | -1.0 | /
CCOC(=O)[C@]12CCCC=C1N(Cc1ccc(Cl)cc1Cl)C(=O)[C@H](CC(=O)NCC1CCCCC1)C2 | 3.8 | -2.0 | i | 7.4 | /
NC(CCc1ccccc1)c1csc(NC(=O)Nc2cccc(Cl)c2)n1 (stereo not given) | 2.1 | -2.1 | i | 57.2* | 10.0
COc1ccc(-c2cc(CNc3nc(NCc4ccccc4OC)nc4ccsc34)on2)cc1 | 2.4 | 0.1 | i | 66.2* | 52.4
Cc1ccccc1C(=O)NCCCCc1ccccc1 | 6.7 | 1.8 | i | -1.3 | /
COC(=O)C1CN(Cc2cn(Cc3ccc(C)cc3)nn2)CCS(=O)(=O)N1Cc1ccc(Cl)cc1 (stereo not given) | -0.8 | -8.0 | / | / | /
COc1ccc(OC)c(Nc2nc(NCCO)c3ccccc3n2)c1 | 1.9 | 5.8 | i | 5.0 | /
COc1ccc(CN2CCN(CCCCOc3ccc(Cl)cc3)CC2)c(OC)c1OC | -3.0 | 0.3 | i | 76.1* | -10.0
Cc1ccc(-n2c(SCC(=O)Nc3ccccc3-c3ccccc3)nnc2-c2cccs2)cc1 | -8.1 | -11.9 | / | / | /
Cc1cc(-c2cc(NC(=O)Cc3c(C)[nH]c4ccccc34)ccc2Nc2cccnc2)ccc1F | 0.2 | -1.6 | / | / | /
COc1ccc(-c2ccc(CCC(=O)O)n2-c2ccccc2OC)cc1 | 3.8 | -1.1 | i | 67.0* | -3.9
CCOC(=O)c1ccc(NC(=O)c2ccc(C)c(S(=O)(=O)N3CCOCC3)c2)cc1 | 1.3 | -1.0 | i | 76.4* | 74.1*
CC(=O)NC(Cc1ccc2c(c1)OCO2)C(=O)N1CCCN(C(C)=O)CC1 (stereo not given) | -5.5 | 0.7 | / | / | /
Cc1ccc(S(=O)(=O)c2nc(-c3ccco3)oc2SCC(=O)NCC2CCCO2)cc1 (stereo not given) | -2.7 | -1.6 | i | 89.4* | -9.9
Cc1ccnc(NC(=O)C2CCN(S(=O)(=O)c3ccc(C)c(C)c3)CC2)c1 | -6.2 | -2.2 | i | 65.4* | -3.1
SMILES | GC-B act | NPR1 activator | Myeloid diff MLP | Granule exo inh | Exocytosis CP01
CCn1c2ccccc2c2cc(NC(=O)c3cc4c(C)nn(-c5ccccc5)c4s3)ccc21 | -0.9 | -1.3 | / | / | /
Clc1cccc(C2Nc3cccc4cccc(c34)N2)c1Cl | 0.1 | -0.8 | i | 93.2* | -2.0
COc1ccc(OC)c(Nc2c3c(nc4ccccc24)CCC3)c1 | -5.3 | -1.8 | / | 58.1* | -1.1
CC1COCC(C)N1C1=C(Cl)C(=O)c2ccccc2C1=O (stereo not given) | -1.5 | 1.8 | ? | 91.4* | 60.4*
COc1cc2c(cc1OC)CN(c1ccc([N+](=O)[O-])cc1C#N)CC2 | -5.4 | 0.6 | i | 77.4* | -3.0
OCCN(Cc1ccccc1)Cc1ccccc1O | 1.3 | -3.9 | i | -0.3 | /
COc1ncnc2c1sc1nc(-c3ccccc3)c3c(c12)CCCC3 | -12.2 | -9.8 | i | -1.3 | /
COC(=O)[C@@]12C[C@@H](CC(=O)N3CCN(C(=O)c4ccco4)CC3)C(=O)N(Cc3ccccc3)C1=CCC(C)(C)C2 | -2.1 | -3.4 | i | 1.5 | /
Cc1nc(-c2ccc(Cl)cc2)sc1C1(C)CC(c2ccccc2)=NO1 (stereo not given) | -2.2 | 0.6 | i | 83.2* | -4.0
Cc1onc(-c2c(F)cccc2Cl)c1C(=O)Nc1sc2c(c1C(N)=O)CCC2 | -0.5 | 1.8 | i | 56.2* | 6.6
COc1ccc(C2=NS(=O)(=O)N(C)C(C(=O)NCc3ccccc3)=C2)cc1OC | -6.5 | 1.6 | i | 0.1 | /
CCCCOC(=O)C1=C(C)NC(=O)NC1c1cccc([N+](=O)[O-])c1 (stereo not given) | -4.5 | -6.3 | i | 11.2 | /
OC(c1ccc(F)c(F)c1)c1nc(-c2ccoc2)cs1 (stereo not given) | -1.4 | -1.0 | i | 0.4 | /
CCCCn1c(=O)[nH]c(=O)c2c1nc(-c1ccc(-c3ccccc3Br)o1)n2CCOC | 28.3 | 32.1 | i | 55.9* | 58.7
Clc1ccc(CNC2CCN(Cc3ccccc3)CC2)cc1 | -9.5 | -5.4 | i | 67.2* | -11.5
CC1CCCN(CC(=O)Nc2ccc(S(=O)(=O)N3C(C)CCCC3C)cc2)C1 (stereo not given) | -0.3 | 0.6 | i | 4.6 | /
Cc1ccccc1CNC(=O)C1CCCN(c2nnc(C)c3c(C)n(-c4ccccc4)nc23)C1 (stereo not given) | -3.4 | 1.1 | i | 74.2* | 1.3
Cc1ccc(C)c(NC(=O)c2nc(-c3ccccc3)n(-c3ccccc3)n2)c1 | -2.2 | -6.0 | i | 68.5* | 4.0
N#Cc1ccc(CSc2nc3sc4c(c3c(=O)n2-c2ccc(Br)cc2)CCCC4)cc1 | 6.8 | 1.9 | / | / | /
CC(C)(C)c1cc(C(=O)Nc2ccccc2)ccn1 | 0.8 | 1.3 | i | -2.0 | /
Cc1ccc(NC2=C/C(=N/S(=O)(=O)c3cccs3)c3ccccc3C2=O)cc1 | 9.6 | 2.8 | ? | 5.6 | /
COc1cc2c(cc1NC(=O)CSc1nnc(COc3ccc(Cl)cc3)n1C)oc1ccccc12 | -9.8 | -12.2 | i | 60.3* | 22.4
O=C(CCN1CCCCC1)c1ccc2c(c1)OCCO2 | -3.4 | -1.0 | i | 37.9 | /
OC(CNCCC1C=Nc2ccccc21)Cn1c2ccc(Cl)cc2c2cc(Cl)ccc21 (stereo not given) | -5.9 | -12.7 | ? | 70.8* | 12.3
Cc1ccc(S(=O)(=O)c2nc(-c3ccccc3)oc2SCC(=O)NCC2CCCO2)cc1 (stereo not given) | 8.8 | -3.6 | i | 9.2 | /
COc1ccc(NC(=O)CC2Nc3cccc4cccc(c34)NC2=O)cc1 (stereo not given) | -5.0 | -1.6 | i | 60.8* | -12.9
COc1ccc2nc3c(c(-c4ccccc4)c2c1)CCC3 | -1.3 | 0.5 | i | 66.5* | 3.2
COc1ccc(C2c3ccc4ccccc4c3Oc3ncn(CCO)c(=N)c32)cc1 (stereo not given) | / | / | i | 52.3 | /

Source: PubChem BioAssay
